Experimental data: PubChem BioAssay AID1159580 (chemical genetic matrix, 2015)
Values joined by “and” are separate entries in the source; they are usually repeats but may differ in a detail not shown here. Equal values may be shown once. Among all 5,500 compounds or so, about 2,000 (36%) were called active. Inconclusive results (about 18%) are left out. Cut-off read from the data, not from the text of the source: active = normalized growth mostly below about 0.91 (no sharp cut-off); inconclusive = no clear call, values can overlap the other calls; inactive = mostly above about 0.92. Some of the results follow.

Assay: chemical genetic growth profiling, strain panel (AID 1159580);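 note: tested at 20 µM; growth read once vehicle control cultures reached saturation at 30 °C; 1 = growth at the plate median or of vehicle wells; lower values mean less growth of the strain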
Details: S. cerevisiae deletion strains, growth OD

Measured: normalized growth

Cc1ccsc1/C=C/C1=NCCCN1C
inactive: locus YAL013W, strain DEP1, active compounds read low 1.01 | locus YAL021C, strain ccr4, active compounds read low 1 | locus YAL026C, strain drs2, active compounds read low 0.996 | locus YAL030W, strain snc1, active compounds read low 0.996 | locus YBL061C, strain skt5, active compounds read low 0.984 | locus YBR009C, strain hhf1, active compounds read low 1 | locus YBR021W, strain FUR4, active compounds read low 1.02 | locus YBR023C, strain chs3, active compounds read low 0.984 | locus YBR171W, strain sec66, active compounds read low 0.99 | locus YBR229C, strain ROT2, active compounds read low 1.01 | locus YBR231C, strain swc5, active compounds read low 1.07 | locus YBR279W, strain paf1, active compounds read low 0.992 | locus YCL011C, strain gbp2, active compounds read low 0.982 | locus YCL016C, strain dcc1, active compounds read low 0.996 | locus YCL029C, strain bik1, active compounds read low 0.969 | locus YCL061C, strain MRC1, active compounds read low 0.992 | locus YCL069W, strain vba3, active compounds read low 0.986 | locus YCR088W, strain abp1, active compounds read low 0.993 | locus YDL005C, strain med2, active compounds read low 0.983 | locus YDL035C, strain GPR1, active compounds read low 1.02 | locus YDL040C, strain nat1, active compounds read low 0.985 | locus YDL074C, strain BRE1, active compounds read low 0.995 | locus YDL101C, strain DUN1, active compounds read low 0.991 | locus YDL134C, strain PPH21, active compounds read low 1.02 | locus YDL185W, strain tfp1, active compounds read low 0.938 | locus YDL192W, strain arf1, active compounds read low 0.972 | locus YDR001C, strain nth1, active compounds read low 0.996 | locus YDR069C, strain doa4, active compounds read low 0.993 | locus YDR101C, strain arx1, active compounds read low 0.965 | locus YDR137W, strain rgp1, active compounds read low 0.941 | locus YDR150W, strain NUM1, active compounds read low 0.998 | locus YDR159W, strain sac3, active compounds read low 0.998 | locus YDR162C, strain NBP2, active compounds read low 1.01 | locus YDR195W, strain ref2 1.01 | locus YDR297W, strain sur2, active compounds read low 1 | locus YDR318W, strain mcm21, active compounds read low 0.972 | locus YDR334W, strain swr1, active compounds read low 0.986 | locus YDR335W, strain msn5, active compounds read low 0.991 | locus YDR388W, active compounds read low 0.98 | locus YDR392W, strain spt3, active compounds read low 0.992 | locus YDR502C, strain sam2, active compounds read low 1 | locus YEL003W, strain gim4, active compounds read low 0.996 | locus YEL037C, strain rad23, active compounds read low 0.995 | locus YEL061C, strain CIN8 (second series), active compounds read low 0.992 | locus YEL061C, strain CIN8, active compounds read low 1 | locus YER015W, strain faa2, active compounds read low 0.971 | locus YER016W, strain bim1, active compounds read low 0.982 | locus YER110C, active compounds read low 0.982 | locus YER111C, strain swi4, active compounds read low 0.989 | locus YER155C, strain BEM2 (second series), active compounds read low 1 | locus YER155C, strain BEM2, active compounds read low 0.988 | locus YER167W, strain BCK2, active compounds read low 1.01 | locus YFR010W, strain ubp6, active compounds read low 0.992 | locus YGL078C, strain dbp3, active compounds read low 0.984 | locus YGL086W, strain mad1, active compounds read low 1.01 | locus YGL167C, strain pmr1, active compounds read low 0.987 | locus YGL173C, strain kem1, active compounds read low 0.987 | locus YGL227W, strain vid30, active compounds read low 0.991 | locus YGL240W, strain doc1, active compounds read low 1 | locus YGL248W, strain PDE1, active compounds read low 1.02 | locus YGL253W, strain hxk2, active compounds read low 0.995 | locus YGR078C, strain PAC10, active compounds read low 1 | locus YGR135W, strain pre9, active compounds read low 1.01 | locus YGR229C, strain SMI1, active compounds read low 1.03 | locus YGR252W, strain gcn5, active compounds read low 1.06 | locus YHR013C, strain ard1, active compounds read low 0.978 | locus YHR027C, strain rpn1, active compounds read low 0.982 | locus YHR030C, strain SLT2, active compounds read low 1 and 0.986 | locus YHR079C, strain IRE1 (second series), active compounds read low 0.963 | locus YHR079C, strain IRE1, active compounds read low 0.974 | locus YHR094C, strain hxt1, active compounds read low 0.956 | locus YHR129C, strain ARP1, active compounds read low 1 | locus YHR142W, strain chs7, active compounds read low 0.997 | locus YHR200W, strain rpn10, active compounds read low 0.984 | locus YIL066C, strain RNR3, active compounds read low 0.998 | locus YIL073C, strain SPO22, active compounds read low 0.91 | locus YIL125W, strain kgd1, active compounds read low 0.984 | locus YIR030C, strain dcg1, active compounds read low 0.976 | locus YJL092W, strain hpr5, active compounds read low 0.993 | locus YJL095W, strain BCK1 (second series), active compounds read low 0.991 | locus YJL095W, strain BCK1, active compounds read low 0.988 and 1 | locus YJL115W, strain asf1, active compounds read low 0.99 | locus YJL129C, strain trk1, active compounds read low 0.985 | locus YJL134W, strain LCB3, active compounds read low 1 | locus YJL154C, strain vps35, active compounds read low 0.984 | locus YJL164C, strain tpk1, active compounds read low 0.99 | locus YJL166W, strain qcr8, active compounds read low 0.994 | locus YJL168C, strain set2, active compounds read low 0.984 | locus YJL187C, strain SWE1 (second series), active compounds read low 0.99 | locus YJL187C, strain SWE1, active compounds read low 0.997 | locus YJR043C, strain POL32, active compounds read low 1.01 | locus YJR066W, strain TOR1, active compounds read low 0.967
